Reference: PubChem BioAssay (Tox21)
Values joined by “and” are separate entries in the source; they are usually repeats but may differ in a detail not shown here. Equal values may be shown once. Results filed as inconclusive are left out. A structure can be active in one record and inactive in another. Active and inactive are the calls of the source. Unless noted, calls follow the shape of the dose curve; as a rule, active = well fitted curve in the direction sought with a large enough effect in the repeat runs; inconclusive = weak or mixed curves; inactive = no such curve, though single readings can be large; an effect the other way counts as inactive or inconclusive.

Columns and labels:
[1] = qHTS assay to identify small molecule antagonists of the estrogen receptor alpha (ER-alpha) signaling pathway using the BG1 cell line in the presence of 0.1 nM 17-beta-estradiol - cell viability counter screen (AID 1259241); also: nearly all actives have a fitted effect of over 40% in size; also: potency is read from the fitted curve at half-maximal effect
How it was run: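 VM7Luc4E2 cells (endogenous full-length ER-alpha, 4xERE-luciferase), cultured 5 days in charcoal-stripped serum, exposed to compounds with 0.1 nM 17beta-estradiol (final) for 22 hr at 37C. Viability read in same wells as live-cell protease fluorescence after 30 min.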

[2] = qHTS assay to identify small molecule antagonists of the androgen receptor (AR) signaling pathway using the MDA cell line in the presence of 0.5 nM R1881 - cell viability counter screen (AID 1259242); also: nearly all actives have a fitted effect of over 45% in size; also: potency is read from the fitted curve at half-maximal effect
How it was run: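 Live-cell protease activity was measured by CellTiter-Fluor fluorescence after 30 min. Before that, MDA-kb2 MMTV-luciferase cells had 16 hr at 37C without CO2, exposed to test compounds and 0.5 nM R1881 final.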

[3] = molecular target: Estrogen receptor (Homo sapiens) (UniProt P03372); test: qHTS assay to identify small molecule antagonists of the estrogen receptor alpha (ER-alpha) signaling pathway using the BG1 cell line in the presence of 0.1 nM 17-beta-estradiol (AID 1259244); also: nearly all actives have a fitted effect of over 50% in size; also: potency is read from the fitted curve at half-maximal effect
How it was run: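 Luciferase luminescence (ONE-Glo, 30 min at room temperature) was read after 22 hr at 37C exposure to compounds plus 17beta-estradiol at 0.1 nM final. Cells were VM7Luc4E2 with endogenous ER-alpha and an ERE-driven luciferase, pre-cultured 5 days in hormone-depleted medium.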

[4] = qHTS assay to identify small molecule HDAC inhibitors (AID 1259364); also: nearly all actives have a fitted effect of over 45% in size; also: potency is read from the fitted curve at half-maximal effect
How it was run: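 Luminescence read after 30 min room-temperature HDAC-Glo incubation measures cellular class I/II HDAC activity. Compounds were applied for 2 hr at 37 C to HCT-116 wild-type cells seeded the day before.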

[5] = qHTS assay to identify small molecule HDAC inhibitors - cell viability counter screen (AID 1259365); also: series mostly up to about 92 µM; nearly all actives have a fitted effect of over 50% in size
How it was run: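 Wild-type HCT-116 cells, 1,500/well, cultured overnight, then compound-treated 2 h at 37 C. Viability measured as ATP luminescence with CellTiter-Glo after 30 min at room temperature.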

[6] = qHTS assay to identify small molecule agonists of the sonic hedgehog signaling (Shh) pathway - cell viability counter screen (AID 1259366); also: nearly all actives have a fitted effect of over 50% in size; also: potency is read from the fitted curve at half-maximal effect
How it was run: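 NIH/3T3-derived Gli1-Luc reporter cells, 2,000 per well, received compound after 4 h and were treated about 23 h at 37C. Viability measured in the same wells by CellTiter-Fluor fluorescence after 1 h.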

[7] = qHTS assay to identify small molecule antagonists of the sonic hedgehog signaling (Shh) pathway - cell viability counter screen (AID 1259367); also: nearly all actives have a fitted effect of over 55% in size; also: potency is read from the fitted curve at half-maximal effect
How it was run: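 CellTiter-Fluor signal in conditioned medium-stimulated 3T3 Gli1-Luc cells, 23 hr compound exposure, 37C.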

[8] = qHTS assay to identify small molecule agonists of the sonic hedgehog signaling (Shh) pathway (AID 1259368; calls by dose curve;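 also: NIH/3T3-derived 3T3Gli1-Luc cells carrying a stable Gli1-driven firefly luciferase reporter; series mostly up to about 92 µM; nearly all actives have a fitted effect of over 15% in size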)
How it was run: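 Luminescence was read after 30 min at room temperature with luciferase reagent. Before that, 3T3Gli1-Luc cells (NIH/3T3 clone, stable Gli1-Luc reporter; 2,000/well) were exposed to compounds for 24 hr at 37C, 5% CO2, compounds being added 4 hr post-plating.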

[9] = molecular target: Estrogen receptor beta (Homo sapiens) (UniProt Q92731); test: qHTS assay to identify small molecule agonists of the estrogen receptor beta (ER-beta) signaling pathway (AID 1259377; active = well fitted activation curve with a large enough effect in the signal ratio in the repeat runs, not every such curve was filed as active; the % refers to the signal ratio)
How it was run: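 ER-beta-UAS-bla HEK293T cells in medium with 2% charcoal-stripped FBS were exposed to compounds for 16 h at 37C. Beta-lactamase reporter activity was read as fluorescence after 2 h with LiveBLAzer B/G FRET substrate at room temperature.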

[10] = molecular target: Estrogen receptor beta (Homo sapiens) (UniProt Q92731); test: qHTS assay to identify small molecule antagonists of the estrogen receptor beta (ER-beta) signaling pathway (AID 1259378; active = well fitted inhibition curve with a large enough effect in the signal ratio in the repeat runs, not every such curve was filed as active; the % refers to the signal ratio)
How it was run: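 Antagonist mode: compounds added to beta-lactamase reporter HEK293T ER-beta-UAS cells stimulated with E2 (1nM final), 16 hr at 37C. LiveBLAzer B/G FRET substrate, 2 hours room temperature, fluorescence read-out.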

[11] = qHTS assay to identify small molecule agonists of the androgen receptor (AR) signaling pathway in the presence of an antagonist - cell viability counter screen (AID 1259379); also: nearly all actives have a fitted effect of over 25% in size; also: potency is read from the fitted curve at half-maximal effect
How it was run: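 Cytotoxicity counter-screen run in the same wells as the nilutamide-challenged (3.0 µM final) AR agonist assay in MDA-kb2 cells. Compounds tested at 15 concentrations for 16 h, 37 °C without CO2; CellTiter-Fluor fluorescence read.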

[12] = qHTS assay to identify small molecule agonists of the estrogen receptor beta (ER-beta) signaling pathway - cell viability counter screen (AID 1259380); also: nearly all actives have a fitted effect of over 30% in size; also: potency is read from the fitted curve at half-maximal effect
How it was run: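 Cell viability counter screen: CellTiter-Glo luminescence (30 min, room temperature) measured in the same wells as the beta-lactamase readout, after 16 hr compound exposure at 37C of ER-beta-bla HEK293T cells in 2% charcoal-stripped FBS medium.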

[13] = qHTS assay to identify small molecule antagonists of the estrogen receptor beta (ER-beta) signaling pathway - cell viability counter screen (AID 1259382); also: nearly all actives have a fitted effect of over 55% in size; also: potency is read from the fitted curve at half-maximal effect
How it was run: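 Cytotoxicity was measured in the same wells by CellTiter-Glo luminescence after 30 min at room temperature. Cells were ER-beta-bla HEK293T in charcoal-stripped serum, given compound together with 1 nM E2 and incubated 16 h at 37C.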

[14] = molecular target: Estrogen receptor (Homo sapiens) (UniProt P03372); test: qHTS assay to identify small molecule agonists of the estrogen receptor alpha (ER-alpha) signaling pathway in the presence of an antagonist (AID 1259383; calls by dose curve; also: nearly all actives have a fitted effect of over 15% in size; also: potency is read from the fitted curve at half-maximal effect; as to activation: top concentration of the series differs between compounds)
How it was run: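 Agonist-mode confirmation run in the presence of 10.0nM (final) ICI-182,780 antagonist. The reporter was ERE-driven luciferase in VM7Luc4E2 cells, grown in charcoal-stripped serum. Cells were exposed to 15-concentration compound series for 22hr, then ONE-Glo luminescence was read.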

[15] = qHTS assay to identify small molecule agonists or antagonists of the thyroid stimulating hormone receptor (TSHR) signaling pathway - wild type cell line counter screen (AID 1259384; calls by dose curve)
How it was run: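 Counter screen in untransfected Hek293: compounds (15-point titration, triplicate) plus phosphodiesterase inhibitor Ro20-1724 added after 18 h plating; 30 min RT. Intracellular cAMP via competitive d2/cryptate immunoassay, 1 h incubation.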

[16] = molecular target: Thyrotropin receptor (Homo sapiens) (UniProt P16473); test: qHTS assay to identify small molecule antagonists of the thyroid stimulating hormone receptor (TSHR) signaling pathway (AID 1259385; calls by dose curve; also: nearly all actives have a fitted effect of over 20% in size)
How it was run: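 Antagonist mode: compound-treated TSHR-expressing HEK293 cells were stimulated with 1.5 ng/mL TSH (final) in presence of Ro20-1724 for 30 min at RT. HTRF cAMP detection after 1 h; each compound tested at 15 concentrations, triplicate.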

[17] = qHTS assay to identify small molecule phospholipidosis (PLD) inducers (AID 1259344; active = well fitted curve in the direction sought with a large enough effect; an effect the other way counts as inactive or inconclusive)
How it was run: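 Accumulated phospholipid, stained red by LipidTOX during 24 h compound treatment of HepG2 cells at 37 C, is quantified from images as pit number and intensity, normalised per cell using Hoechst-stained nuclei.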

[18] = qHTS assay to identify small molecule antagonists of the sonic hedgehog signaling (Shh) pathway (AID 1259369; calls by dose curve; also: nearly all actives have a fitted effect of over 45% in size; also: potency is read from the fitted curve at half-maximal effect)
How it was run: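 Antagonist mode: compound added to 3T3 Gli1-Luc cells followed by conditioned-medium stimulation, 24 h at 37 C, 5% CO2. Inhibition taken as loss of Gli1-driven luciferase luminescence.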

[19] = molecular target: Androgen receptor (Homo sapiens) (UniProt P10275); test: qHTS assay to identify small molecule antagonists of the androgen receptor (AR) signaling pathway using the MDA cell line in the presence of 0.5 nM R1881 (AID 1259243); also: nearly all actives have a fitted effect of over 50% in size; also: potency is read from the fitted curve at half-maximal effect
How it was run: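 Luminescent reporter readout (ONE-Glo, 30 min, room temperature) after 16 hr co-treatment of MDA-kb2 cells with test compounds and 0.5 nM R1881 final, at 37C without CO2. The MMTV-driven luciferase responds to both AR and GR.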

[20] = molecular target: Androgen receptor (Homo sapiens) (UniProt P10275); test: qHTS assay to identify small molecule agonists of the androgen receptor (AR) signaling pathway in the presence of an antagonist (AID 1259381; calls by dose curve; also: nearly all actives have a fitted effect of over 15% in size)
How it was run: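 Agonist-mode confirmation run against 3.0 uM final nilutamide: compounds titrated at 15 concentrations onto MDA-kb2 MMTV-luciferase reporter cells. Luminescence measured with ONE-Glo following 16 hr incubation, 37C, 0% CO2.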

Measured: Potency

Sequence of Thyrotropin receptor (Homo sapiens) (P16473 whole entry, looked up): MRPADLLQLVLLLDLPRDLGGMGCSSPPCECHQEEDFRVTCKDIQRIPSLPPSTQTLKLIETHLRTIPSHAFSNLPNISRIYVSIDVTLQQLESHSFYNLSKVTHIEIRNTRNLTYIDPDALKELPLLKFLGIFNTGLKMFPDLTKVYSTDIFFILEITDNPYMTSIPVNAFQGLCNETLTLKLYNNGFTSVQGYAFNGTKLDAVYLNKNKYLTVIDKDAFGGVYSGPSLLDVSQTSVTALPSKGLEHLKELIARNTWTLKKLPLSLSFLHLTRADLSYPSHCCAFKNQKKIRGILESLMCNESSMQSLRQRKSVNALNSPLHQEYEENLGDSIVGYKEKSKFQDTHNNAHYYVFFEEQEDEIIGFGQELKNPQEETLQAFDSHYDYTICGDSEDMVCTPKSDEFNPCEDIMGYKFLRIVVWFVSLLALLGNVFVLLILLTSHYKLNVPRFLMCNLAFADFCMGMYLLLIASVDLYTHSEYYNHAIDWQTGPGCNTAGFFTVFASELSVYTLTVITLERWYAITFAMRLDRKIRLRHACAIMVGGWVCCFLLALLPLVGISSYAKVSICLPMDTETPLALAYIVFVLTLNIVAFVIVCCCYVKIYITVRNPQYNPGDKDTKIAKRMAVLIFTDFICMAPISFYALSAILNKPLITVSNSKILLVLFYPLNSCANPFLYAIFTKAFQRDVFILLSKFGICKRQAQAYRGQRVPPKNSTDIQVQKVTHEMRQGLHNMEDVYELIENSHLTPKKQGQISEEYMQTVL
Sequence of Androgen receptor (Homo sapiens) (P10275 whole entry, looked up): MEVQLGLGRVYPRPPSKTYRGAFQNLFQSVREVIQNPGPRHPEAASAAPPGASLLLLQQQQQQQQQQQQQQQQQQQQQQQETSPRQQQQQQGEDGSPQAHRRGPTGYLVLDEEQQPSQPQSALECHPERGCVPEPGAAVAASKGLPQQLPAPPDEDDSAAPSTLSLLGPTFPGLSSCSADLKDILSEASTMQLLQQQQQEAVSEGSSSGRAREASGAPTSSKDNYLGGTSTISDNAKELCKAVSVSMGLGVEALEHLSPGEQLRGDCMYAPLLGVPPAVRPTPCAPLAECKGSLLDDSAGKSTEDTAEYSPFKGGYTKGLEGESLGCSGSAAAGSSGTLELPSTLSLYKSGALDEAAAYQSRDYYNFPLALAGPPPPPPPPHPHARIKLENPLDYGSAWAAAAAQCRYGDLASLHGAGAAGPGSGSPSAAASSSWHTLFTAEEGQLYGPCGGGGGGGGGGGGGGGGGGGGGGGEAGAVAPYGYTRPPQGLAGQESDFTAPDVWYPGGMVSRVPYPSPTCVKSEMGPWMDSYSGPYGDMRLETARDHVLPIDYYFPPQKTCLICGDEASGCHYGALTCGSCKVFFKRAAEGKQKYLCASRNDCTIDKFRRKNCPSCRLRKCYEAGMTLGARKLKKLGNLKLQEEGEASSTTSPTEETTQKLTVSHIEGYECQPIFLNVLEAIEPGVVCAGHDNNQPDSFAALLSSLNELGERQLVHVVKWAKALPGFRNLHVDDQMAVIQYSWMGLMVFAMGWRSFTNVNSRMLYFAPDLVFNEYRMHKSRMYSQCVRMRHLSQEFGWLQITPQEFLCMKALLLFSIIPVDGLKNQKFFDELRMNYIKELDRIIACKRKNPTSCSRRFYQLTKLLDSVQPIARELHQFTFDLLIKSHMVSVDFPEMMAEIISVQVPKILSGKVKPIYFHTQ
Sequence of Estrogen receptor beta (Homo sapiens) (Q92731 whole entry, looked up): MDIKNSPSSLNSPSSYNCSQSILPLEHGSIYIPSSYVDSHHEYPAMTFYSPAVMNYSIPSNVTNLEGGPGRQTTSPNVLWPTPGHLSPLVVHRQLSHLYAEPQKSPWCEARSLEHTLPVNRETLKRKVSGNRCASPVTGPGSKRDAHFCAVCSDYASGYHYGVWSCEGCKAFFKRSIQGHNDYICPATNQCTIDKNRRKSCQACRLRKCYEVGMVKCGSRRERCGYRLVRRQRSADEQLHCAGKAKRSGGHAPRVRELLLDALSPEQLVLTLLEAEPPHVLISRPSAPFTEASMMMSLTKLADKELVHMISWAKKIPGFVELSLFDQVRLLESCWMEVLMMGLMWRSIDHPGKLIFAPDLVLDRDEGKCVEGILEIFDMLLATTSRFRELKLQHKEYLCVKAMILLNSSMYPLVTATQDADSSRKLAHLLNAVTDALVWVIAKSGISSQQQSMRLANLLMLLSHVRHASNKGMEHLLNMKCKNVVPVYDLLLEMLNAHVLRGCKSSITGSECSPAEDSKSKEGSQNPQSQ
Sequence of Estrogen receptor (Homo sapiens) (P03372 whole entry, looked up): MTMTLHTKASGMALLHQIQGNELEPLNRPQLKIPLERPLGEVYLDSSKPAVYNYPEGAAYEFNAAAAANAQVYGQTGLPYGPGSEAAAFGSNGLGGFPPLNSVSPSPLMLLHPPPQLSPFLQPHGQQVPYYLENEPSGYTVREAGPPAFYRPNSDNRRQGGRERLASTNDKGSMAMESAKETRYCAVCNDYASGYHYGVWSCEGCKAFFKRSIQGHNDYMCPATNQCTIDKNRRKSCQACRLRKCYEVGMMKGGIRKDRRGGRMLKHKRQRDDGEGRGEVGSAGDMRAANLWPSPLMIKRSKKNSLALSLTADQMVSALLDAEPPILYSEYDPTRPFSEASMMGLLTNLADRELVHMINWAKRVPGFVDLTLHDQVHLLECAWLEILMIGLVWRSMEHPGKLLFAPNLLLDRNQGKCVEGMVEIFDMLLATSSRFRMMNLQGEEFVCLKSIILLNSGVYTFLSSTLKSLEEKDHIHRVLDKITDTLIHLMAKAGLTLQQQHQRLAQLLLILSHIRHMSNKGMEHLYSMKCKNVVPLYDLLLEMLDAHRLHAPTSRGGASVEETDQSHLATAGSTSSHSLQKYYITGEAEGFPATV

CC(C)Nc1nc(Cl)nc(NC(C)C)n1
not listed: [17] | [18] | [19] | [20]
inactive: all other assays above

CNC(=O)CSP(=S)(OC)OC
28.1 µM (active) and inactive: [7]
not listed: [15] | [17] | [18] | [19] | [20]
inactive: all other assays above

CC(C)=CC1C(C(=O)OCc2cccc(Oc3ccccc3)c2)C1(C)C (stereo not drawn)
not listed: [5] | [14] | [19] | [20]
inactive: all other assays above

CNC(=O)Oc1cccc2c1OC(C)(C)C2
not listed: [9] | [15] | [17]
inactive: all other assays above

COP(=S)(OC)SCn1nnc2ccccc2c1=O
active: [19] 23.9 µM and 17.2 µM
not listed: [3] | [7] | [10] | [12] | [14] | [17] | [18]
inactive: all other assays above

C[C@]12CCC(=O)C=C1CC[C@@H]1[C@@H]2CC[C@@]2(C)[C@H]1CC[C@]2(C)O
30.9 µM (active) and inactive: [3]
active: [18] 6.16 µM | [14] 11.3 µM and 10.6 µM
not listed: [5] | [9] | [10] | [19] | [20]
inactive: all other assays above

C=CC(=O)OCC(CC)(COC(=O)C=C)COC(=O)C=C
active: [1] 70.4 µM | [2] 31.5 µM | [19] 4.99 µM and 13.7 µM | [6] 11.2 µM and 9.69 µM | [7] 8.87 µM and 9.69 µM | [18] 2.23 µM and 3.06 µM | [11] 62.8 µM and 24.3 µM | [12] 62.8 µM and 19.3 µM | [13] 31.5 µM and 19.3 µM
inactive: [4] | [8] | [20] | [14] | [15] | [16]
22.3 µM (active) and inactive: [3]

CC1=C(C(=O)Nc2ccccc2)SCCO1
active: [4] 24.7 µM and 27.3 µM
not listed: [14] | [17]
inactive: all other assays above

O=[N+]([O-])c1ccc(Cl)c([N+](=O)[O-])c1
active: [1] 27.7 µM and 54.5 µM | [2] 24.7 µM and 21.7 µM | [19] 12.4 µM | [3] 31.1 µM and 43.3 µM | [6] 5.53 µM and 13.7 µM | [7] 3.92 µM and 10.9 µM | [18] 1.1 µM and 6.86 µM | [11] 22 µM and 21.7 µM | [12] 27.7 µM and 27.3 µM | [13] 27.7 µM and 27.3 µM
inactive: [4] | [8] | [20] | [14] | [15] | [16]

N#Cc1cccnc1
not listed: [15] | [17] | [18] | [19] | [20]
inactive: all other assays above

CCC/C=N/O
not listed: [15] | [16] | [17] | [19] | [20]
inactive: all other assays above

O=[N+]([O-])/N=C1\NCCN1Cc1ccc(Cl)nc1
not listed: [3] | [5] | [14] | [15]
inactive: all other assays above

COC(=O)Nc1nc2ccccc2[nH]1
active: [4] 24.3 µM and 27.3 µM
24.3 µM (active) and inactive: [18]
not listed: [3] | [5] | [14] | [15] | [17]
inactive: all other assays above
